Laboratory results reported in ChEMBL document CHEMBL2218924, “A broad activity screen in support of a chemogenomic map for kinase signalling research and drug discovery” (Biochem J, 2013).

What follows are compounds tested against Macrophage-stimulating protein receptor (Homo sapiens) (UniProt Q04912). Settings: at 10 µM.
Sequence of Macrophage-stimulating protein receptor (Homo sapiens) (Q04912 25-304 limits assumed): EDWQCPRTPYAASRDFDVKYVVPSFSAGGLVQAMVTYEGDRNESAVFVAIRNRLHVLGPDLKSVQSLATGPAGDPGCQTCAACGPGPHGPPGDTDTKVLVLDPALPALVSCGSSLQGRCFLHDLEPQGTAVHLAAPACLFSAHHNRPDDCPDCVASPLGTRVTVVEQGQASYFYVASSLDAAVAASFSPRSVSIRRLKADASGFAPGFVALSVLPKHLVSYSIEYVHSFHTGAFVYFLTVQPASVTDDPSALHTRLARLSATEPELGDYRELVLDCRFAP
Sequence of Macrophage-stimulating protein receptor (Homo sapiens) (Q04912 310-1400 limits assumed): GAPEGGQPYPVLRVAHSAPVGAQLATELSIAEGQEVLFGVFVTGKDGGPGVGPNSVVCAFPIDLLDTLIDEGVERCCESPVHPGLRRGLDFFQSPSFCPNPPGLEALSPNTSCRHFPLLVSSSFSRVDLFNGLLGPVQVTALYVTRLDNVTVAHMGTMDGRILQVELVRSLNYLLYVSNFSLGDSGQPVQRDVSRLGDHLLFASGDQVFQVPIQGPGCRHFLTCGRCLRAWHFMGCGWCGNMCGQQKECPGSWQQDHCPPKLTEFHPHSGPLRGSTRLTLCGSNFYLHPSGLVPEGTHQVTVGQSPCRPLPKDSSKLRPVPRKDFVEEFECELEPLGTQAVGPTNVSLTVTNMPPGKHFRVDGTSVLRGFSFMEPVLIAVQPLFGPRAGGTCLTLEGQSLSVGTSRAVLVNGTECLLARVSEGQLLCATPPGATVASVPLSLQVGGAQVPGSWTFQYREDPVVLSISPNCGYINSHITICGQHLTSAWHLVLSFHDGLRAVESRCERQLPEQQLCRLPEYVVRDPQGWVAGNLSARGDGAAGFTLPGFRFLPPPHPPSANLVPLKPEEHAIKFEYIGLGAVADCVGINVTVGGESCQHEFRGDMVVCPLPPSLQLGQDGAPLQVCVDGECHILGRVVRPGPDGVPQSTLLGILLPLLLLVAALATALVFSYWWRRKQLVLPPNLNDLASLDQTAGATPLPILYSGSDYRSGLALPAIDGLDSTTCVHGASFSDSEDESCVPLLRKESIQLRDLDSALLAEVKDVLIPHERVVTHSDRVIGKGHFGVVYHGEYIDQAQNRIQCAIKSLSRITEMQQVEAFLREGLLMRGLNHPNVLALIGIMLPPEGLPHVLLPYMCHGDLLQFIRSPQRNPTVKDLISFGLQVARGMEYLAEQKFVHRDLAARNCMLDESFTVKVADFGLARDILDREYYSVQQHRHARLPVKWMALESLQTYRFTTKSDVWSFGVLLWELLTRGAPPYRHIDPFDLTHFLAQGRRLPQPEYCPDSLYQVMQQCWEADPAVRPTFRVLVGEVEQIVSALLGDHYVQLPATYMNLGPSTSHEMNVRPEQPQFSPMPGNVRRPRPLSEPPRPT

| Structure (SMILES) | residual activity [%] |
| --- | --- |
| CCC(=O)Nc1ccc2ncnc(Nc3cccc(Br)c3)c2c1 | 70 |
| Cc1nc2cc3nc(-c4cccs4)cnc3cc2n1C | 97 |
| O=C1c2ccccc2-[n+]2ccc3c([nH]c4ccccc43)c21 | 70 |
| Cc1ccc(S(=O)(=O)/C=C/C#N)cc1 | 91 |
| N#Cc1cnc2cnc(NCc3cccnc3)cc2c1Nc1ccc(F)c(Cl)c1 | 88 |
| CC(=O)O/N=C1\C(=C2\C(=O)Nc3cc(Br)ccc32)Nc2ccccc21 | 89 |
| CO[C@H]1C[C@@H]2CC[C@@H](C)[C@@](O)(O2)C(=O)C(=O)N2CCCC[C@H]2C(=O)O[C@H]([C@H](C)C[C@@H]2CC[C@@H](O)[C@H](OC)C2)CC(=O)[C@H](C)/C=C(\C)[C@@H](O)[C@@H](OC)C(=O)[C@H](C)C[C@H](C)/C=C/C=C/C=C/1C | 80 |
| O=C1NC(=O)/C(=C/c2ccc3c(c2)OC(F)(F)O3)S1 | 77 |
| CCN(CC)CCCCN1c2ccccc2Oc2ccc(Cl)cc21 | 91 |
| O=C(Nc1cccc(Nc2cc(Nc3cccc(C(F)(F)F)c3)ncn2)c1)C1CC1 | 53 |
| Cc1ccc(NC2=CC(=O)c3sc(C)nc3C2=O)cc1 | 81 |
| COc1ccc(CNc2nc(N(CCO)CCO)nc3c2ncn3C(C)C)cc1 | 85 |
| Oc1ccc(-c2nc(-c3ccc(F)cc3)c(-c3ccncc3)[nH]2)cc1 | 68 |
| CC[n+]1c(/C=C/N(C)c2ccccc2)n(-c2ccccc2)c2ccc(-c3nc4ccccc4s3)cc21 | 57 |
| O=Nc1c(-c2c(O)[nH]c3ccccc23)[nH]c2ccccc12 | 71 |
| Nc1ccc2ncnc(NCCc3ccc(Oc4ccccc4)cc3)c2c1 | 70 |
| O=c1c2ccccc2[nH]c(=S)n1CCN1CCC(=C(c2ccc(F)cc2)c2ccc(F)cc2)CC1 | 78 |
| CC(C)n1cnc2c(NCc3ccccc3)nc(NCCCO)nc21 | 92 |

| Structure (SMILES) | residual activity [%] |
| --- | --- |
| Cc1cc2ncc(-c3ccccc3)nc2cc1C | 79 |
| O=c1cc(-c2cccc3c2Sc2ccccc2S3)oc(N2CCOCC2)c1 | 104 |
| Cc1nc(-c2ccccc2)c(-c2ccncc2)o1 | 96 |
| CNc1cc2c(Nc3cccc(Br)c3)ncnc2cn1 | 66 |
| Nc1n[nH]c2nnc(-c3c(-c4ccccc4)nn4ccccc34)cc12 | 42 |
| CC(=O)c1ccc(N2CCOCC2)cc1O | 77 |
| Cc1cncc2cccc(S(=O)(=O)N3CCCN(C(=O)CN)C[C@H]3C)c12 | 70 |
| O=C1NC(=O)/C(=C\c2ccc3nccnc3c2)S1 | 76 |
| COc1cc2ncnc(Nc3ccc(O)c(Br)c3)c2cc1OC | 50 |
| CCOc1cc2ncnc(Nc3cccc(Br)c3)c2cc1OCC | 57 |
| Nc1cccc(-c2cc3c(Oc4cccc(O)c4)ncnc3[nH]2)c1 | 40 |
| Nc1nc(Nc2ccc(S(N)(=O)=O)cc2)nn1C(=S)Nc1c(F)cccc1F | 2 |
| NC(=O)c1ccc2[nH]c(-c3ccc(Oc4ccc(Cl)cc4)cc3)nc2c1 | 84 |
| O=C1Nc2cc(Br)ccc2/C1=C1/Nc2ccccc2/C1=N\O | 89 |
| Oc1ccc(Nc2nc(-c3ccc(Cl)cc3)cs2)cc1 | 106 |
| COc1cc2ncnc(Nc3ccc(Oc4ccccc4)cc3)c2cc1OC | 59 |
| c1ccc(-c2n[nH]c3c2oc2ccccc23)cc1 | 73 |

What follows are compounds tested against Proto-oncogene tyrosine-protein kinase ROS (Homo sapiens) (UniProt P08922). Settings: at 1 µM.
Sequence of Proto-oncogene tyrosine-protein kinase ROS (Homo sapiens) (P08922 whole entry): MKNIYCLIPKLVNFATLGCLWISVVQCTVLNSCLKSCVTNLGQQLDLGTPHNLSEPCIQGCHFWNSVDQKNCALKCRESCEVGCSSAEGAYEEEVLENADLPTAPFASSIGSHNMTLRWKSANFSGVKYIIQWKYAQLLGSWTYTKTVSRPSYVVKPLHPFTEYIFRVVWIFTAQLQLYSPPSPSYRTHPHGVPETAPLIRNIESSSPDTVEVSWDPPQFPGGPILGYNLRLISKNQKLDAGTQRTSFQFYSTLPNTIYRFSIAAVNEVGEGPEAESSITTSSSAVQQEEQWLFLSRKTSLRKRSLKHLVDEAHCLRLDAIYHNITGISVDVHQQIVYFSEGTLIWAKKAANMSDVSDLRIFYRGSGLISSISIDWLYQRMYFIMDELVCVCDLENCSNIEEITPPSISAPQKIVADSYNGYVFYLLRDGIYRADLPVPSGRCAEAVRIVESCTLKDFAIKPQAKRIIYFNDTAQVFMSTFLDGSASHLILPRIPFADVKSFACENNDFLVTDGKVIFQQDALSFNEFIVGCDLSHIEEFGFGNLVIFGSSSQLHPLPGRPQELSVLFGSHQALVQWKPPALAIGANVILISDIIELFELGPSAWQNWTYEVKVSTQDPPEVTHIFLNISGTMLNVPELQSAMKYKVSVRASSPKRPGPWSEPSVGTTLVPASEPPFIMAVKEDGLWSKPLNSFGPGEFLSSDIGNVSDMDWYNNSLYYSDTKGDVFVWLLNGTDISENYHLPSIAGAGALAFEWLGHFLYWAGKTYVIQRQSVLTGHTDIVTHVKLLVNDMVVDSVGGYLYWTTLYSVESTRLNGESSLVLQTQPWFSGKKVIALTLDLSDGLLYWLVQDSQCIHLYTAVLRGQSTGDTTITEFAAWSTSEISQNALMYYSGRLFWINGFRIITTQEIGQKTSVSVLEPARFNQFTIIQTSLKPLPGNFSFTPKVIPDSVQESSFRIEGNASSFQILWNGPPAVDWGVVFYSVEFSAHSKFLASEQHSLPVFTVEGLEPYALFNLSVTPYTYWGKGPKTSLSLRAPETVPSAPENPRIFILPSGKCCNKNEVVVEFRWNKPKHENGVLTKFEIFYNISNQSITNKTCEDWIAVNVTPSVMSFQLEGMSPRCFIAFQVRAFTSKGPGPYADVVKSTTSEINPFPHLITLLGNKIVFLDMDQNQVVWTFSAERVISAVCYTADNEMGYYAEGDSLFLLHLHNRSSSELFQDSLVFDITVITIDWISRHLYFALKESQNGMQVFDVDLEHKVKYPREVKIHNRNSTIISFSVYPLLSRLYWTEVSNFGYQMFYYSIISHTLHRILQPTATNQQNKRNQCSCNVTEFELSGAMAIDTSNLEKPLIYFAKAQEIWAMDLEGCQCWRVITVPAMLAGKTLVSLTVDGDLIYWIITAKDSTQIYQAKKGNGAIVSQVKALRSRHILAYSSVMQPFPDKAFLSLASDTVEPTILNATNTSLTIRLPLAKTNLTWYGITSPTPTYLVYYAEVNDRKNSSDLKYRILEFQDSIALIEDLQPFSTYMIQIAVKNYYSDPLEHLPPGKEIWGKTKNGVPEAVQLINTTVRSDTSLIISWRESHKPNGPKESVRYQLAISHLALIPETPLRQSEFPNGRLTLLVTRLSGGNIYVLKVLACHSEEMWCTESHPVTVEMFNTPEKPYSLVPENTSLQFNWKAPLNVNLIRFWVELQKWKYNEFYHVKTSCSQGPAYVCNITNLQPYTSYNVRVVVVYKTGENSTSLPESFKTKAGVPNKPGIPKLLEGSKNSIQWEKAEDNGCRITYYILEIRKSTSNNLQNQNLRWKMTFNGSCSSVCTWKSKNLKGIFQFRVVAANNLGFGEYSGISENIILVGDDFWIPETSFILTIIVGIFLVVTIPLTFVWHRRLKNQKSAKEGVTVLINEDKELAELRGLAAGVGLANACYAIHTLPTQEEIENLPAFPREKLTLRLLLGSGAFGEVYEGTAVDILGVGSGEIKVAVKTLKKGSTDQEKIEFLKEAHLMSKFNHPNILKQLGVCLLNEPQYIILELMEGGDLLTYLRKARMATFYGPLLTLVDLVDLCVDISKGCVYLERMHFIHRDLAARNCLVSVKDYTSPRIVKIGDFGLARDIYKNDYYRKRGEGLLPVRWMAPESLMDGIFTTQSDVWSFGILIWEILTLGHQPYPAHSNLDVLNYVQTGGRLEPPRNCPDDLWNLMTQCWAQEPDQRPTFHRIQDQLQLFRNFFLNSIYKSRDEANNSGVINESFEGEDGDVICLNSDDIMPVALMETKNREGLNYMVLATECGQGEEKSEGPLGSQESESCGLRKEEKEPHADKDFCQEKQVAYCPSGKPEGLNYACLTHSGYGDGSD

| Structure (SMILES) | residual activity [%] |
| --- | --- |
| CCC(=O)Nc1ccc2ncnc(Nc3cccc(Br)c3)c2c1 | 92 |
| Cc1nc2cc3nc(-c4cccs4)cnc3cc2n1C | 109 |
| O=C1c2ccccc2-[n+]2ccc3c([nH]c4ccccc43)c21 | 89 |
| Cc1ccc(S(=O)(=O)/C=C/C#N)cc1 | 104 |
| N#Cc1cnc2cnc(NCc3cccnc3)cc2c1Nc1ccc(F)c(Cl)c1 | 67 |
| CC(=O)O/N=C1\C(=C2\C(=O)Nc3cc(Br)ccc32)Nc2ccccc21 | 100 |
| CO[C@H]1C[C@@H]2CC[C@@H](C)[C@@](O)(O2)C(=O)C(=O)N2CCCC[C@H]2C(=O)O[C@H]([C@H](C)C[C@@H]2CC[C@@H](O)[C@H](OC)C2)CC(=O)[C@H](C)/C=C(\C)[C@@H](O)[C@@H](OC)C(=O)[C@H](C)C[C@H](C)/C=C/C=C/C=C/1C | 90 |
| O=C1NC(=O)/C(=C/c2ccc3c(c2)OC(F)(F)O3)S1 | 105 |
| CCN(CC)CCCCN1c2ccccc2Oc2ccc(Cl)cc21 | 100 |
| O=C(Nc1cccc(Nc2cc(Nc3cccc(C(F)(F)F)c3)ncn2)c1)C1CC1 | 92 |
| Cc1ccc(NC2=CC(=O)c3sc(C)nc3C2=O)cc1 | 101 |
| COc1ccc(CNc2nc(N(CCO)CCO)nc3c2ncn3C(C)C)cc1 | 96 |
| Oc1ccc(-c2nc(-c3ccc(F)cc3)c(-c3ccncc3)[nH]2)cc1 | 115 |
| CC[n+]1c(/C=C/N(C)c2ccccc2)n(-c2ccccc2)c2ccc(-c3nc4ccccc4s3)cc21 | 105 |
| O=Nc1c(-c2c(O)[nH]c3ccccc23)[nH]c2ccccc12 | 105 |
| Nc1ccc2ncnc(NCCc3ccc(Oc4ccccc4)cc3)c2c1 | 107 |
| O=c1c2ccccc2[nH]c(=S)n1CCN1CCC(=C(c2ccc(F)cc2)c2ccc(F)cc2)CC1 | 98 |
| CC(C)n1cnc2c(NCc3ccccc3)nc(NCCCO)nc21 | 96 |

| Structure (SMILES) | residual activity [%] |
| --- | --- |
| Cc1cc2ncc(-c3ccccc3)nc2cc1C | 101 |
| O=c1cc(-c2cccc3c2Sc2ccccc2S3)oc(N2CCOCC2)c1 | 109 |
| Cc1nc(-c2ccccc2)c(-c2ccncc2)o1 | 98 |
| CNc1cc2c(Nc3cccc(Br)c3)ncnc2cn1 | 96 |
| Nc1n[nH]c2nnc(-c3c(-c4ccccc4)nn4ccccc34)cc12 | 91 |
| CC(=O)c1ccc(N2CCOCC2)cc1O | 94 |
| Cc1cncc2cccc(S(=O)(=O)N3CCCN(C(=O)CN)C[C@H]3C)c12 | 90 |
| O=C1NC(=O)/C(=C\c2ccc3nccnc3c2)S1 | 94 |
| COc1cc2ncnc(Nc3ccc(O)c(Br)c3)c2cc1OC | 88 |
| CCOc1cc2ncnc(Nc3cccc(Br)c3)c2cc1OCC | 103 |
| Nc1cccc(-c2cc3c(Oc4cccc(O)c4)ncnc3[nH]2)c1 | 98 |
| Nc1nc(Nc2ccc(S(N)(=O)=O)cc2)nn1C(=S)Nc1c(F)cccc1F | 70 |
| NC(=O)c1ccc2[nH]c(-c3ccc(Oc4ccc(Cl)cc4)cc3)nc2c1 | 92 |
| O=C1Nc2cc(Br)ccc2/C1=C1/Nc2ccccc2/C1=N\O | 90 |
| Oc1ccc(Nc2nc(-c3ccc(Cl)cc3)cs2)cc1 | 110 |
| COc1cc2ncnc(Nc3ccc(Oc4ccccc4)cc3)c2cc1OC | 102 |
| c1ccc(-c2n[nH]c3c2oc2ccccc23)cc1 | 97 |
